Screening results as filed in PubChem BioAssay.
Kir21 inh – inhibitors of mouse Kir2.1 inward-rectifier potassium channel; P35561; HEK293-Kir2.1, FluxOR thallium flux fluorescence; hits give low values; B-score at 10 µM; 310,000 tested, 0.85% active; AID 1672;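 active = fluorescence ratio B-score at or below minus 3 SD of library scores, with starting-brightness B-score within 2 SD, cut at about -4.2 in these data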;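 also: channel flux triggered by added potassium and thallium sulfate stimulus; B-score of peak minus minimum fluorescence over baseline after thallium stimulus; more negative B-score means stronger Kir2.1 block with less thallium influx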
Target sequence (P35561 whole entry, looked up): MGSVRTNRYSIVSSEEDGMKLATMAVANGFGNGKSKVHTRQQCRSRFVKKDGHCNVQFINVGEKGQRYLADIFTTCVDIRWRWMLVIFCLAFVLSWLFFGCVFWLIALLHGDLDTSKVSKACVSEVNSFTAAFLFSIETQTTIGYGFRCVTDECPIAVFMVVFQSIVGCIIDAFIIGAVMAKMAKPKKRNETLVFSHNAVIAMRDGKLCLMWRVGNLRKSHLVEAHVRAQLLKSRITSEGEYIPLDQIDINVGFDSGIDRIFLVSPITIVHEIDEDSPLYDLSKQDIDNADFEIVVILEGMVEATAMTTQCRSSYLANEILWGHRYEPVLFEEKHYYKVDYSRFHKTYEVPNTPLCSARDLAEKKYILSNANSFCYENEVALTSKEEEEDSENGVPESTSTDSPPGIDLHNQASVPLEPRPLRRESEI
CHT inh – inhibitors of human choline transporter CHT; 310,000 tested, 0.86% active; AID 488975; B-score at 10 µM; CHT-expressing cells, membrane potential dye, choline response; hits give low values; Q9GZV3;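 active = B-score over 3 SD under the library average, and starting fluorescence ratio not unusually high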;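 also: choline stimulus applied at its EC90 after an EC20 pre-addition; B-score computed on integrated fluorescence ratio after choline addition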
TAG inh – inhibitors of triacylglycerol accumulation; H9c2 cells, Nile Red lipid (TAG) fluorescence; cells loaded with 200 µM oleic acid; inhibition, % at 12.5 µM; 230,000 tested, 0.66% active; AID 651582;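 active = pattern-corrected inhibition of lipid staining of at least 50% with the nuclear-stain viability signal not falling by more than 50%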;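 also: 0% = DMSO wells and 100% = triacsin C control wells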
CHT PAM – human CHT allosteric activation; B-score at 10 µM; CHT-expressing cells, membrane potential dye, choline EC20; hits give high values; LV-AA mutant CHT in HEK293 cells; Q9GZV3; 310,000 tested, 0.49% active;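 active = initial fluorescence not abnormally high and integrated response B-score, plate-corrected, over 3 SD above library mean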
TAG conf – confirmation of triacylglycerol accumulation inhibitors; shares compounds with TAG inh; AID 651629; 990 tested, 71% active; inhibition, % at 12.5 µM; H9c2 lipid accumulation, Nile Red fluorescence; cells loaded with 200 µM oleic acid;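 active = mean inhibition across replicates of 40% or more; inactive = mean inhibition below 40%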;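 also: plate controls were DMSO only wells for no effect and Triacsin C treated wells for full effect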
Numbers without * were called inactive; i = inactive; . = no result given. Shown are actives, neighbours in structure and some others; about 2% of the full set was active somewhere.

SMILES	Kir21 inh	CHT inh	TAG inh	CHT PAM	TAG conf
CC1CCC2(CC1)NC(=O)N(NC(=O)c1ccc(OC(C)C)cc1)C2=O (configuration not stated)	.	.	-5	.	.
Cc1ccc(-n2nnnc2SCC(=O)Nc2ncc(Cc3ccccc3Cl)s2)cc1	0.16	i	.	i	.
CCOc1ccccc1NC(=O)CN(c1ccc(OC)cc1)S(=O)(=O)c1c(C)noc1C	-2.1	i	.	i	.
CCN1C(=O)CC(c2ccccc2)N(C2CCCC2)c2nc(Nc3ccc(C(=O)NC4CCN(C)CC4)cc3OC)ncc21 (configuration not stated)	.	.	37	.	.
O=c1cc(-c2cccc(Cl)c2)oc2cccc(O)c12	0.03	i	92*	i	1
COc1ccc(NS(=O)(=O)c2cc(C(=O)OC(C)C(=O)N3CCOCC3)ccc2Cl)cc1 (configuration not stated)	0.55	i	-11	i	.
O=C(CSc1cccc2cccnc12)Nc1cc(C(=O)O)cc(C(=O)O)c1	-0.64	i	52*	i	19
Cc1ccc(C(C)C)c(OCC(O)CNC2CCCC2)c1 (configuration not stated)	-0.28	i	20	i	.
N#C/C(=C\c1cc([N+](=O)[O-])c(N2CCCCC2)cc1N1CCCCC1)c1nn(-c2ccccc2)c(N)c1C#N	0.52	i	51*	i	53*
O=C(NC(=S)Nc1ccc(S(=O)(=O)Nc2nccs2)cc1)c1ccc(F)cc1	0.4	i	.	i	.
COc1ccc(CNC(=O)Nc2nc(C(N)Cc3ccc(C(F)(F)F)cc3)cs2)cc1 (configuration not stated)	.	.	61*	.	35
CCOC(=O)N(C)c1c(CC)nc2c(OCCC3CCCCC3)cccn12	.	.	7	.	.
COc1cccc(-c2cc(NC=O)c3ncc(-c4cc(OC)c(OC)c(OC)c4)n3c2)c1	.	.	45	.	.
Cn1cc(/C=N/n2cnc3scc(-c4ccc(Cl)cc4)c3c2=O)c2ccccc21	-0.13	i	61*	i	69*
C=CC[C@@H](CC(=O)N(CCO)Cc1ccccc1)C(=O)N[C@H](COC(=O)[C@@H](CC=C)Cc1ccc(F)cc1)C(C)(C)C	.	.	85*	.	89*
CC1CN(C(=O)CS(=O)(=O)Cc2ccc(Cl)cc2)CC(C)O1 (configuration not stated)	-0.17	i	-9	i	.
O=C(NNS(=O)(=O)c1ccccc1)C1CCCCC1	-0.78	i	.	i	.
Cc1c(C(=O)Nc2ccccc2C(=O)N2CCCC2)cccc1[N+](=O)[O-]	0.01	i	25	i	.
O=C(CSc1cccc2cccnc12)Nc1ccccc1F	-0.49	i	73*	i	-1
O=C(Nc1cccc(-c2csc(Nc3ccc(Cl)cc3)n2)c1)c1cc([N+](=O)[O-])cc(C(F)(F)F)c1	-0.11	i	56*	i	50*
C[C@@H]1CN([C@@H](C)CO)C(=O)c2cccc(NC(=O)Nc3ccc(F)cc3)c2O[C@@H]1CN(C)Cc1ccc(Oc2ccccc2)cc1	.	.	73*	.	81*
CCOC(=O)C1(C#N)C(=O)CSC1=Nc1ccccc1Cl (configuration not stated)	.	.	-10	.	.
Cc1ccccc1CSc1nnc(-c2cccs2)n1Cc1ccco1	-1.3	i	14	i	.
Nc1c(C(=O)NCc2ccccc2)sc2nc(N3CCOCC3)c3c(c12)CCCC3	-0.92	i	55*	i	42*
C[C@H]1CN([C@@H](C)CO)C(=O)c2cc(NC(=O)Nc3cccc4ccccc34)ccc2O[C@@H]1CN(C)Cc1ccc(-c2ccccc2)cc1	.	.	72*	.	71*
SMILES	Kir21 inh	CHT inh	TAG inh	CHT PAM	TAG conf
COc1ccc(-c2ccc3[nH]c4c(c3c2)CCN2C[C@@H]([C@H](C)O)[C@@H](N(C)C(=O)Nc3cc(Cl)cc(Cl)c3)C[C@@H]42)cc1	.	.	28	.	.
CC(C)N1CSC(=S)N(Cc2ccccc2)C1	-1.7	i	69*	i	49*
O=[N+]([O-])c1cccc(S(=O)(=O)N2CN(c3ccc(Br)cc3)c3nc4ccccc4nc32)c1	.	.	62*	.	49*
CCOC(=O)C(C)Oc1cccc2c(=O)n(CC(=O)NCc3ccc4c(c3)OCO4)ccc12 (configuration not stated)	-0.08	i	54*	i	55*
CON(C)c1nc(OCCNC(=O)COc2ccc(Cl)cc2C)nc(N(C)C)n1	-2.6	i	-6	i	.
COC(=O)C1=C(C)N(C)C(=O)NC1c1c(O)ccc2ccccc12 (configuration not stated)	0.52	i	-4	i	.
C[C@H](O)[C@@H]1CN2CCc3c([nH]c4ccc(-c5ccc6c(c5)OCO6)cc34)[C@@H]2C[C@@H]1N(C)C(=O)Nc1ccc(F)cc1	.	.	82*	.	69*
CSc1nc(SCC(=O)NCc2ccco2)c2c3c(sc2n1)COC(C)(C)C3	-1.2	i	.	i	.
CCOc1cc(/C=N\NC(=O)c2ccc(NC(=O)C(C)(C)C)cc2)ccc1OC(=O)c1cccc(C)c1	-0.45	i	64*	i	37
